The text below walks through data of PubChem BioAssay (Tox21).

The structures appear in SMILES notation. Inconclusive results are not listed. A call without a number means that no potency is given here. The source made the active and inactive calls. Calls come from the whole dose curve; as a rule, active = well fitted activation curve with a large enough effect in the signal ratio in the repeat runs (not every such curve was filed as active); inconclusive = weak or mixed curves; inactive = flat fitted curve, though single readings scatter; the % refers to the signal ratio.

The assay is described as follows: qHTS assay to identify small molecule agonists of the TGF-beta/Smad signaling pathway (AID 1346859). Conditions: SBE-bla HEK293T, TGF-beta/Smad beta-lactamase reporter, 5 h; series mostly up to 76.8 µM. The text has this: U.S. Tox21 Program National Center for Advancing Translational Sciences [NCATS] NIH Chemical Genomics Center [NCGC] U.S. Environmental Protection Agency [EPA] National Institutes of Environmental Health Sciences [NIEHS] National Toxicology Program [NTP] U.S. Food and Drug Administration [FDA] Tox21 Assay Overview: Transforming growth factor beta (TGF-beta) superfamily consists of a large number of structurally related dimeric proteins that act as hormones or local mediators in regulating a wide range of biological functions. This superfamily includes TGF-betas themselves, the bone morphogenetic proteins (BMPs) and the activins. These ligands induce oligomerization of serine/threonine receptor kinases and phosphorylate the cytoplasmic signaling molecules of Smad protein family. CellSensor SBE-bla HEK 293T cell line (Life Technologies, Carlsbad, CA), responsive to TGF-beta was used to screen Tox21 10K compound library for identification of agonists/antagonists of the Smad signaling pathway. This cell line contains a beta-lactamase reporter gene under control of the Smad binding element (SBE) stably integrated into HEK 293T cells.
Tox21 Assay Protocol Summary: SBE-bla HEK 293T cells were dispensed at 4,000/well in 6 uL of assay medium into black wall/clear-bottom 1536-well plates using a Multidrop Combi (ThermoFisher Scientific, Waltham, MA) dispenser. After the assay plates were incubated at 37 C and 5% CO2 for an overnight, 23 nL of compounds dissolved in DMSO, positive controls or DMSO only was transferred to the assay plate by a Pintool station (Kalypsys, San Diego, CA). The assay plates were incubated at 37 C and 5% CO2 for 5 hr. One uL of LiveBLAzer B/G FRET substrate (Life Technologies) was added using a Flying Reagent Dispenser (Aurora Discovery, San Diego, CA) and the plates were incubated at room temperature for 2 hr. Fluorescence intensity (405 nm excitation, 460 nm and 530 nm emissions) was measured using an Envision plate reader (PerkinElmer, Shelton, CT).
(Quantitative high-throughput screening tests each substance at several concentrations.)
For the molecule `CCCCCCCCCCC[C@@H](C[C@@H]1OC(=O)[C@H]1CCCCCC)OC(=O)[C@H](CC(C)C)NC=O`, the Potency result is “inactive”. Next, `NC(=S)NC(N)=S`: “inactive”.

On to `C/C=C/C=C/COC(=O)C(C)C`, for which the Potency entry is “inactive”. For `Cc1ccc(-c2ccccc2)cc1`, the Potency result was “inactive”.

`CCCc1ccc(OCC(=O)N2CCN(C(=O)COc3ccc(CCC)cc3OC)CC2)c(OC)c1`: the Potency entry is “inactive”. Take `CCc1cccc(CC)c1NC(=O)CN(CC(=O)O)CC(=O)O`: the Potency entry is “inactive”.

As to `CCc1ccc(Br)cc1`, the Potency result was “inactive”. To `O=C1CCCCCCCCCCCCCCCO1` belongs “inactive”.

As for `CCN(CC)c1ccc2c(-c3ccc(S(=O)(=O)O)cc3S(=O)(=O)[O-])c3ccc(=[N+](CC)CC)cc-3oc2c1`, the Potency result was “inactive”.

On to `O=[N+]([O-])c1ccc(O)cc1C(F)(F)F`, for which the Potency entry is “inactive”. As to `COCCOc1cc2cc(C(=O)NC3CCN(C(C)C)CC3)n(CC(=O)Nc3ccc(Cl)cn3)c2cn1`, the Potency entry was “inactive”.

In the case of `CCCC(=O)OCOC(=O)C1=C(C)NC(C)=C(C(=O)OC)C1c1cccc(Cl)c1Cl` (stereo not given), the Potency entry was “inactive”. With `CCCCCCCCCCCC(=O)OCC(C)OC(=O)CCCCC(=O)O` (stereo not given), the Potency entry was “inactive”. On to `Nc1cc(Cl)c(O)c(Cl)c1`, for which the Potency result is “inactive”.

For `OC[C@@H](O)[C@@H](O)CO`, the Potency result is “inactive”. To `Cc1ccc(N/N=c2\c(=O)cc/c(=N\Nc3ccc(S(=O)(=O)O)cc3)c2=O)c(C)c1` belongs “inactive”. On to `Cc1cc(-n2nc3ccc(Cl)cc3n2)c(O)c(C(C)(C)C)c1`, for which the Potency result was “inactive”. Turning to `CCCCCCCCCCCCOC(=O)c1ccc(O)cc1`, the Potency result is “inactive”. Regarding `CCCC1CCC(=O)CC1`, the Potency result is “inactive”. As to `COc1ccc(NC(=O)CC(C)=O)cc1`, the Potency result was “inactive”.

Take `COc1c(C)c2c(c(O)c1C/C=C(\C)CCC(=O)OCCN1CCOCC1)C(=O)OC2`: the Potency entry was “inactive”.

Consider `FC(F)(F)c1cccc(Cl)c1`, for which the Potency result is “inactive”. On to `O=C1NC(=O)[C@@H]2CC=CC[C@H]12`, for which the Potency result was “inactive”. As for `O=C(O)[C@H](O)[C@@H](O)[C@H](O[C@@H]1O[C@H](CO)[C@H](O)[C@H](O)[C@H]1O)[C@H](O)CO`, the Potency result was “inactive”. `Nc1nc2c(ncn2COCCO)c(=O)[nH]1`: the Potency entry is “inactive”. Regarding `O=C(/C=C/c1ccc(O)c(O)c1)O[C@@H](C(=O)O)[C@@H](OC(=O)/C=C/c1ccc(O)c(O)c1)C(=O)O`, the Potency entry was “inactive”. Regarding `Cc1ccc(C)cc1`, the Potency entry was “inactive”.

In the case of `COc1cc(/C=C/c2ccccc2)oc(=O)c1`, the Potency result is “inactive”. For the molecule `CCOC(=O)NNc1ccc(N(CC)CC(C)O)nn1` (stereo not given), the Potency entry was “inactive”. Consider `CC(=O)Oc1cc2c(s1)CCN(C(C(=O)C1CC1)c1ccccc1F)C2` (stereo not given), for which the Potency result is “inactive”. As to `Cc1c(C)c([N+](=O)[O-])c(C(C)(C)C)c([N+](=O)[O-])c1C`, the Potency result was “inactive”.

For `Nc1nc(N)nc(-c2cc(Cl)ccc2Cl)n1`, the Potency result is “inactive”. To `Fc1ccc(C(c2ccc(F)cc2)N2CCNCC2)cc1` belongs “inactive”; to `Oc1cc(Cl)cc(Cl)c1Cl`, “inactive”.

In the case of `O=C(Nc1ccc2c(O)c(N=Nc3ccc(N=Nc4ccc(S(=O)(=O)O)cc4)cc3)c(S(=O)(=O)O)cc2c1)c1ccccc1`, the Potency result is “inactive”.

With `O=C(O)c1cccc(C(F)(F)F)c1`, the Potency entry was “inactive”. Consider `COc1cc(S(=O)(=O)O)c(C)cc1N=Nc1c(O)ccc2cc(S(=O)(=O)O)ccc12`, for which the Potency result was “inactive”. Consider `O=C1c2ccccc2C(=O)N1SC1CCCCC1`, for which the Potency result was “inactive”. In the case of `Cc1cccc2cccnc12`, the Potency result was “inactive”. As for `CC(=O)c1ccc(C(C)=O)cc1`, the Potency entry is “inactive”.
